Reference: the supplement of paper PMC6555819

Experiments:
Assay in all cases: PBM binding z-score (relative to random genomic background probes); higher = stronger binding; sequences stand for … in GC…GCGATTGACAGCGTAGAATGAAGG
[1] = tested on: RARb homodimer (NR concentration 270 nM)
Outline: (§1)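 Binding z-scores take random background probes as their reference. They come from custom Agilent 4×180K protein-binding microarrays incubated 1 h with ligand-free nuclear receptor dimers, with antibodies against each partner (one per run) detecting binding. Scanned fluorescence was regression-normalized.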

[2] = tested on: RARg:RXRa (NR concentration 270 nM, RXRa partner concentration 90 nM)
Outline: as §1

[3] = tested on: RARg homodimer (NR concentration 270 nM)
Outline: as §1

[4] = tested on: RXRa DBDmut IVT, anti-RXR (DBD mutation: RXRa K156A/R161A, NR concentration 90 nM)
Outline: as §1

[5] = tested on: RXRa homodimer (NR concentration 180 nM)
Outline: as §1

[6] = tested on: THRa:RXRa (NR concentration 90 nM, RXRa partner concentration 90 nM)
Outline: as §1

[7] = tested on: THRa homodimer (NR concentration 90 nM)
Outline: as §1

[8] = tested on: VDR homodimer (NR concentration 270 nM)
Outline: as §1

Sequence	PBM binding z-score [1]	PBM binding z-score [2]	PBM binding z-score [3]	PBM binding z-score [4]	PBM binding z-score [5]	PBM binding z-score [6]	PBM binding z-score [7]	PBM binding z-score [8]
GCTAGTTGGACAGTAAAAGGTCACACACCGGTCG	5.22	4.89	4.27	0.31	4.94	3.55	1.71	1.59
CGAACTAGGTCAATGACAGTGAATCTCCGCACGC	2.77	3.48	4.07	1.91	2.36	2.2	0.673	0.425
TAGCCTAGGTCAGATCGGGCCCGTATACGCTATA	1.94	2.58	3.06	-0.297	1.37	2.39	0.0174	-0.316
CCTAGCAGGCCAGGATCACTCAAGCATTTCGCTT	-0.596	-0.33	-0.385	-0.0229	-0.232	-0.455	-0.257	-0.251
CGTCCAAGGTCAATGCTAGGTCAGAGAAAGCATT	5.02	7.59	7.07	3.6	6.03	4.58	3	2.77
ATCCAAAGGTCGACGAGGTGAGTATACACCGTTT	3.09	4.27	4.1	1.22	4.44	3.66	1.12	0.772
AGAATGAGGCTATTAAGATCAGGGAATTGCGGTC	-0.0206	-0.0314	0.143	0.0802	0.257	0.48	-0.292	-0.448
CATACAGGGGCAGCTAGGCCAGAGTAGGGACGGC	0.473	0.498	1.02	-0.381	-0.153	0.05	-0.63	-0.506
CGTCAAAGTTCAGCTAAGGTAACGTAAAGCACGC	3.8	4.28	5.29	3.46	3.15	5.46	2.11	1.84
GCTTGTAGATCAAGGTTACGAAAGACTAAGCTAA	0.837	0.713	0.558	0.173	1.09	1.81	0.263	-0.274
TGTCAAAGTTCAAAGGTAACGTGAGTATCCACAC	4.01	6.45	6.06	4.32	7.77	3.39	-0.326	4.31
TCTTGTAGATGAGCAGGTTAAGAAAGCTGGCCAA	-0.681	-0.327	-0.525	-0.188	0.00792	-0.277	-0.72	-0.433
TCTATTACTTGAAGGGCAACCGACGAGTCCGTTT	1.51	0.815	0.75	1.72	0.98	0.289	0.362	1.46
CCAAGCAGGCCAGGGTCACTCAAGCATTTCGCTT	2.75	3.16	2.36	0.375	3.22	3	1.15	1.51
CCTCGGAGGCCAGAAGGTCAGAGCTGTCCGCTTT	3.49	3.66	3.12	-0.11	2.05	1.67	0.0524	-0.311
CCTGGGAGGACAGAAGGTCAGAGCTGTCCGCTTT	3.38	3.49	3.63	-0.277	1.92	2.69	0.124	0.289
GGAACGAGGGCATTCGAGTTGATGGCATGGCGAT	0.552	1.05	1.17	3.15	0.655	2.96	-0.631	3.46
TCATATAAGTAAAAGGTGAAAGTCGGTGTGGTAA	1.85	1.3	0.831	1.85	2.11	1.46	0.55	0.109
GGAACGAGGGCAAATTTGATAGCATCTGTCGACG	0.969	1.06	1.73	2.41	0.93	0.959	-0.432	0.807
CAAACTACGTCACAGAGGTCAAAGTCCGTGCGTA	4.71	5.46	4.64	1.87	6.27	3.7	1.47	4.03
ACTAGCTGGCCAAGGGTCACTCAAGATTAGTCCG	3.54	3.78	3.54	0.138	3.9	2.48	0.0817	0.917
TAGCCTTGGTCATTGGGCCAGTATAGTACGCATC	0.501	0.238	0.477	-0.637	0.0749	-0.206	-0.231	-0.72
GCTAGCAGGCCATTTGGTTCACTCAATGACGGGC	-0.301	-0.115	-0.168	0.552	-0.107	-0.195	-0.949	1.2
CCTACTGGTCCACGAAAGGTCATTGATTCAGTGA	4.62	4.79	4.43	1.26	5.49	3.52	1.6	3.62
ATATGTAGGTAATCGGGTCATTCAGTTTGCGCAT	2.15	2.06	1.32	1.13	2.55	3.16	2.46	3.14
CCGACTGGGGCATAAGGCTACCATAAGCCAGCCC	0.172	-0.0263	0.171	-0.797	-0.16	-0.225	-0.406	-0.345
GCTAGCTGGCCATTTGGGTCACTCAATGACGGGC	1.49	0.332	0.89	-0.667	0.339	1.22	0.32	-0.66
TAGCCTAGGTCATGCGCCAGTATACCACGCGAAC	2.94	3.96	4.3	0.931	3.24	3	1.31	0.653
